For orientation: viability means a read-out of living cells in per cent, often relative to untreated cells.

Among all 1,500 compounds or so, about 920 (61%) were called active. So high a share suggests a set chosen from earlier hits. Some of the results follow. Potency and affinity values are given separately. A number with no mark means an inactive call. The rule behind the calls is not given here.

The assay is described as follows: Vero 76 cell cytotoxicity, dose response, cytotoxicity control for VEEV inhibitor project (AID 588719). Particulars: Vero 76 cells viability, cytotoxicity counter-screen; series mostly up to 25 µM; viability: at the top concentration.
`c1ccc(CCNc2ccc3c(c2)Cc2ccccc2-3)nc1`: the “viability” value was 90.8%. The result for `Cc1cc2ccc3ccccc3c2cc1CN(C)C` reads 84.6%; that for `Cc1cccc(C(=O)Nc2ccccc2SCC2CSc3nc4ccccc4c(=O)n32)c1` (stereo not given), 75.4%; that for `O=C(CC1C(=O)NC2CCCCC2N1C(=O)c1ccc([N+](=O)[O-])cc1)Nc1ccccc1` (stereo not given), 87.7%. The result for `CC(=O)C1C(N2CC2)CC2C3CCC4=CC(=O)CCC4(C)C3CCC21C` (stereo not given) reads 85.9%. The result for `CN1CCN(/N=C/c2ccc(N(c3ccccc3)c3ccccc3)cc2)CC1` reads 75.6%; that for `OC1(c2cccs2)CN(c2ccc(Br)cc2)C2=[N+]1CCCS2` (stereo not given), 74%; that for `Nc1ccccc1/C=C/c1ccccc1N`, 81.8%. As for `CN(C)CCC(=O)C(Cc1ccccc1)c1ccccc1` (stereo not given), the “viability” value is 90.7%. As for `Cc1nn(-c2ccccc2)nc1C(=O)Nc1nnc(C(F)(F)F)s1`, the figure is 74%; as for `CCCc1nnc(NC(=O)c2nc(S(=O)(=O)Cc3ccc(C)cc3)ncc2Cl)s1`, 86.1%; as for `COc1ccccc1NC(=O)c1nc(S(=O)(=O)Cc2ccccc2)ncc1Cl`, 96.6%. As for `Cc1ccc(C)c(NS(=O)(=O)c2ccc(-n3cccn3)cc2)c1`, the figure is 95.8%.

As to `Cc1ccccc1-c1n[nH]c(=S)n1/N=C/c1ccc(-c2ccccc2Br)o1`, the “viability” value was 72.7%.

Regarding `O=C(COC(=O)c1ccc(Br)o1)NCc1ccc(Cl)cc1`, the “viability” value was 93.3%. As for `Cc1noc(C)c1NC(=O)N(C)C[C@H]1OCc2cnnn2CCCC(=O)N([C@H](C)CO)C[C@@H]1C`, the figure is 93.2%; as for `CC(C)(C)C(=O)Nc1sc(-c2ccccc2)cc1C(=O)O`, 72.6%. With `Nc1cc[n+](CC(=O)c2ccc3c(c2)OCCO3)cc1`, the “viability” value is 101%. As for `CN(C)c1ccc(C(=O)c2ccc(N(C)C)c3ccccc23)cc1`, the figure is 26.9%. As for `O=C(OCC(=O)N1CCOCC1)c1ccc2[nH]c3c(c2c1)CCCC3`, the figure is 96.7%. As for `COc1ccc(-n2c(O)c(C=NCCN(C)C)c(=O)[nH]c2=O)cc1`, the figure is 101%; as for `O=C(Nc1ccc(N2CCCCC2)c(Cl)c1)c1cccnc1`, 73.2%; as for `Cc1c(O)c2ccccc2oc1=O`, 100%. For the compound `CC1=C(C(=O)N2CCOCC2)CC(CC(=O)NC2CCCCC2)C(=O)N1Cc1ccc(C(C)(C)C)cc1` (stereo not given), the “viability” value was 98.4%. As to `COc1ccc(C2CC(=O)C3=C(C2)NC(C)=C(C#N)C3c2ccc(N(C)C)cc2)cc1` (stereo not given), the “viability” value is 75.9%. The result for `CC(=O)/C(C#N)=C1\NC(=O)C(Cc2ccccc2)S1` (stereo not given) reads 73.6%. The result for `COc1ccc(O)c(CN2CCCC(C(=O)Nc3cccc(-n4cccn4)c3)C2)c1` (stereo not given) reads 81.4%. The result for `CCc1nc(CN2CCCC(C(=O)Nc3ccc(-c4cccc(OC)c4)cc3)C2)c(C)[nH]1` (stereo not given) reads 82.6%; that for `COc1ccc(-c2csc(NC(=S)NC(=O)c3cccs3)n2)cc1Br`, 71.7%; that for `CN(c1ccc(OCC(=O)Nc2ccccc2C(=O)O)cc1)S(=O)(=O)c1ccc(Cl)cc1`, 70.6%.

For the origin of these results see PubChem BioAssay AID588719 (Southern Research Specialized Biocontainment Screening …, 2011).
